GRP78 ERSR act: ER stress response induction in glioma | 0.02% of 420,000 active | Potency, µM, hits mostly activators | AID 602332 | U87-MG GRP78 promoter luciferase reporter, 16 h; note: series mostly up to about 76 µM; nearly all actives have a fitted effect of over 35% in size
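ERSR induction read as luciferase luminescence (Bright-Glo, 10 min at room temperature) in stably transfected human U87-MG glioma cells exposed to compounds for 16 h, using GRP78 as sensor.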
D3 ag: D3 dopamine receptor (human) agonism | P35462 | D3R DiscoveRx beta-arrestin cells, luminescence, 90 min | max activation, % | 0.58% of 410,000 active; in the data active = max activation above about 30%
Target sequence (P35462 whole entry, looked up): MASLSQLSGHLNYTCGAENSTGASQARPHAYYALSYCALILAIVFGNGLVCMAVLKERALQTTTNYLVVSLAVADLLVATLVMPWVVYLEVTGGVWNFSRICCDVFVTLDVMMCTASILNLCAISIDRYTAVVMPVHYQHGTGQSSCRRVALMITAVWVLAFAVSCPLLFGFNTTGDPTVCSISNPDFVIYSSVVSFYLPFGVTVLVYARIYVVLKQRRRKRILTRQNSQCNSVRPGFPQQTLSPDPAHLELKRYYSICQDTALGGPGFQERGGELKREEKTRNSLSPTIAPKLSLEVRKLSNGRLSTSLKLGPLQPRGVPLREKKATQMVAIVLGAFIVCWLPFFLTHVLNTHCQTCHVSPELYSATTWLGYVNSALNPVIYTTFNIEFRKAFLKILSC
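Agonist-mode cell screen: cells plated at 1500/well and incubated overnight at 37 °C, then exposed to library compounds for 90 min at 37 °C. Detection reagent was added for 30–60 min at room temperature, and luminescence was read.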
DRD3 antagonist: blocks the human D3 dopamine receptor. AID 652054. D3R cells, DiscoveRx beta-arrestin luminescence, antagonist mode; hits give low values. max response, negative = inhibition, %. 2.5% of 360,000 active; in the data active = max response below about -50%; inconclusive = no clear call, values can overlap the other calls
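Cells plated overnight at 1500 cells/well, then exposed to library compounds with dopamine controls for 90 minutes at 37 degrees C. DiscoveRx reagent added for 30–60 minutes at room temperature; luminescence read, quantitative HTS format.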
Nrf2 activator: activates Nrf2 signaling. AREc32 ARE-luciferase reporter (MCF7-derived line), luminescence, 24 h. Potency, µM (top dose mostly 46.1 µM), usual class: activators. 0.31% of 410,000 active. AID 624171; note: nearly all actives have a fitted effect of over 65% in size
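Luciferase luminescence (Steady-Glo, 30 min at room temperature) served as the read-out of ARE activation in AREc32 cells treated with compounds for 24 hr at 37 deg C.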
Of the large screens only hits and unclear results are named; the others gave an inactive call. The list is not random: actives were taken first. Their share in the collection is about 3%. Unless noted, calls come from the whole dose curve; as a rule, active = well fitted curve in the direction sought with a large enough effect; inconclusive = small, poorly fitted or top-dose-only effect, or another doubt; inactive = no such curve, though single readings can be large; an effect the other way counts as inactive or inconclusive.

N#Cc1ccc(/C=C/C(=O)c2ccccc2)cc1	DRD3 antagonist -70, Nrf2 activator inconclusive
O=C(/C=C/c1cccc(Cl)c1)c1ccc([N+](=O)[O-])o1	DRD3 antagonist -84
CCCCN1CCC(n2c(=O)[nH]c3ccccc32)CC1	none (no result: D3 ag, DRD3 antagonist, Nrf2 activator)
O=C1c2ccc3c4c(ccc(c24)C(=O)N1c1cccc(O)c1)CC3	none
CCC(C)Sc1cccc(-c2nc3ccccn3c2NCc2ccccc2)c1 (centres undefined)	D3 ag 33
CCSc1nnc(C)n1-c1ccc(C(=O)O)cc1	DRD3 antagonist -56
COc1ccccc1CCC(=O)OCC(=O)c1c(N)n(CC(C)C)c(=O)n(C)c1=O	D3 ag 31
Cn1c2c(c3cnc4cc(Cl)ccc4c31)CN(Cc1ccc(Cl)cc1)CC2	none (no result: D3 ag, DRD3 antagonist, Nrf2 activator)
CC(=O)N1CCc2cc(S(=O)(=O)N3CCOCC3)ccc21	none
OC(COc1ccc2cc(Br)ccc2c1)CN1CCN(c2ccccn2)CC1 (centres undefined)	D3 ag 227
CCN1CCCC1CN(Cc1cc2ccc(C)cc2[nH]c1=O)C(=S)Nc1ccccc1C(=O)OC (centres undefined)	DRD3 antagonist -65
Cc1ccc(OCc2nc(-c3ccc(C(=O)NCCc4ccc(Cl)cc4)cc3)oc2C)cc1	none (no result: DRD3 antagonist)
COC(=O)c1c(OCc2cccnc2)cc(=O)n2c1CCN(C(=O)c1c3c(nn1C)CCCC3)CC2	none (no result: D3 ag, DRD3 antagonist, Nrf2 activator)
COc1ccc(/C=C/C(=O)CC(=O)/C=C/c2cccc(O)c2OC)cc1O	none (no result: D3 ag, DRD3 antagonist, Nrf2 activator)
CCC(=O)c1ccc2c(c1)N(CCCN(C)C)c1ccccc1S2	DRD3 antagonist -109
C#CCSc1nc(Cc2ccc(Cl)cc2)nc2ccccc12	D3 ag 48
CSc1ccc(OC2(C)CCN(Cc3ccccc3)C2)cc1 (centres undefined)	DRD3 antagonist -73
O=C(CCS(=O)(=O)c1ccc(Cl)cc1)Nc1nc(-c2cccnc2)cs1	none
Cc1ccc(NC(=O)C(C)N2CCc3ccccc3C2)cc1 (centres undefined)	DRD3 antagonist -76
COc1ccccc1C(=O)N[C@@H]1c2ccccc2C2(CCN(Cc3ccc4c(c3)OCO4)CC2)[C@H]1O	none (no result: D3 ag, DRD3 antagonist, Nrf2 activator)
COc1ccc(NC(=O)CCn2c(-c3ccc(F)cc3)cc(C(C)=O)c2C)c(OC)c1	none (no result: DRD3 antagonist)
O=C(NC(c1ccc2c(c1)OCO2)c1ccccn1)C1CCN(CCOc2ccc(Cl)cc2Cl)CC1 (centres undefined)	DRD3 antagonist -75
O=C(c1ccc(N2CCC(NCCCn3ncc4ccccc43)CC2)cc1)N1CCOCC1	none (no result: D3 ag, DRD3 antagonist, Nrf2 activator)
O=C(/C=C/c1cccc(F)c1)NC1CCN(Cc2ccccc2)CC1	DRD3 antagonist inconclusive
c1ccc(CNc2nc(N3CCN(Cc4ccccc4)CC3)nc3ccccc23)cc1	DRD3 antagonist -93.0
CC1CCCC(C)N1S(=O)(=O)c1ccc(Cl)cc1 (centres undefined)	none
Cc1ccc(N(CC(=O)Nc2ccc3c(c2)OCCO3)S(C)(=O)=O)cc1	GRP78 ERSR act inconclusive, DRD3 antagonist -89
CCN1CCN(Cc2ccccc2NC(=O)Nc2ccc(C)cc2)CC1	none
COc1cccc(OCC(O)CN2CCN(c3ccccn3)CC2)c1 (centres undefined)	D3 ag 35, DRD3 antagonist inconclusive
Cc1ccc(CN2CCN(Cc3ccc(C)s3)CC2CCO)cc1 (centres undefined)	DRD3 antagonist -96
COc1ccc(-n2c(=S)[nH]c3cc(C(=O)NCc4ccco4)ccc3c2=O)c(OC)c1	DRD3 antagonist -61
COc1cccc(/C=C2\CCC(C3CCCC3)C2=O)c1 (centres undefined)	none
COCc1c(C(=O)NC2CCCC2)cnn1-c1nccc(-c2ccco2)n1	none (no result: D3 ag, DRD3 antagonist, Nrf2 activator)
Cc1ccc(N2CC(C(=O)Nc3ccc(Br)cc3)CC2=O)cc1 (centres undefined)	none (no result: DRD3 antagonist)
O=S(=O)(CCN1CCN(C(c2ccccc2)c2ccccc2)CC1)C(F)(F)F	DRD3 antagonist -50.4, Nrf2 activator inconclusive
COc1cc(C=C(C(C)=O)C(C)=O)ccc1O	none
N#C/C(=C\c1ccc[nH]1)C(=O)Nc1ccccc1F	Nrf2 activator 11µM
CCOC(=O)C1(C)CCN1C(=O)c1cccc(OC)c1 (centres undefined)	none
CCOc1cc(CN2CCCC(C(=O)c3cccc(C(F)(F)F)c3)C2)ccc1O (centres undefined)	DRD3 antagonist -70
Cc1c(C(=O)N2CCCC2)sc(NC(=O)c2ccc(Cl)cc2)c1C#N	DRD3 antagonist -55
CC(C)[C@@H]1CN=C(N)N1C[C@@H]1CCCN1C[C@H](C)N1C[C@@H](Cc2ccccc2)N(CCc2ccc(Cl)c(Cl)c2)C1=N	DRD3 antagonist -59.5
CC(C)C(=O)NCC1CCC2(CCN(Cc3ccc(-c4ccccc4Cl)o3)CC2)O1 (centres undefined)	none (no result: D3 ag, DRD3 antagonist, Nrf2 activator)
COc1ccccc1NS(=O)(=O)c1cc([N+](=O)[O-])ccc1N/N=C/c1c(C)[nH]c2ccccc12	DRD3 antagonist -52
CC(=O)Nc1ccc(CN2CCCCCCC2)cc1	DRD3 antagonist inconclusive

High-throughput results as filed in PubChem BioAssay.
